Data published in the supplement of paper PMC11732987, “Enantioselective OTUD7B fragment discovery through chemoproteomics screening and high-throughput optimisation” (Communications Chemistry, 2025).

Columns and labels:
Test in all cases: log2 ratio of Biotin-Ahx-Ub-VS probe labelling (fragment/DMSO); higher = less target engagement (more negative = stronger competition), active = hit call of the paper (q ≤ 0.05, log2 ratio ≤ -1)
Settings in all cases: compound concentration: 200 uM; treatment time: 3 h
USP34 = USP34 (UniProt Q70CQ2)
Summary of the method: (§1)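 Global-median-normalised Spectronaut label-free quantities were compared by unpaired t-test, and values are average log2 ratios of fragment over vehicle. Only proteins with ≥2 unique peptides were used. HEK293T lysate (495 µg per sample) was treated in triplicate with fragment at 200 µM or vehicle for 3 h and then with Biotin-Ahx-Ub-VS at 0.5 µM final for 1 h. Labelled DUBs were then NeutrAvidin-enriched, digested with LysC and trypsin, and run by diaPASEF LC-MS/MS.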

USP36 = target: T1, USP36 (UniProt Q9P275)
T1 sequence (whole entry): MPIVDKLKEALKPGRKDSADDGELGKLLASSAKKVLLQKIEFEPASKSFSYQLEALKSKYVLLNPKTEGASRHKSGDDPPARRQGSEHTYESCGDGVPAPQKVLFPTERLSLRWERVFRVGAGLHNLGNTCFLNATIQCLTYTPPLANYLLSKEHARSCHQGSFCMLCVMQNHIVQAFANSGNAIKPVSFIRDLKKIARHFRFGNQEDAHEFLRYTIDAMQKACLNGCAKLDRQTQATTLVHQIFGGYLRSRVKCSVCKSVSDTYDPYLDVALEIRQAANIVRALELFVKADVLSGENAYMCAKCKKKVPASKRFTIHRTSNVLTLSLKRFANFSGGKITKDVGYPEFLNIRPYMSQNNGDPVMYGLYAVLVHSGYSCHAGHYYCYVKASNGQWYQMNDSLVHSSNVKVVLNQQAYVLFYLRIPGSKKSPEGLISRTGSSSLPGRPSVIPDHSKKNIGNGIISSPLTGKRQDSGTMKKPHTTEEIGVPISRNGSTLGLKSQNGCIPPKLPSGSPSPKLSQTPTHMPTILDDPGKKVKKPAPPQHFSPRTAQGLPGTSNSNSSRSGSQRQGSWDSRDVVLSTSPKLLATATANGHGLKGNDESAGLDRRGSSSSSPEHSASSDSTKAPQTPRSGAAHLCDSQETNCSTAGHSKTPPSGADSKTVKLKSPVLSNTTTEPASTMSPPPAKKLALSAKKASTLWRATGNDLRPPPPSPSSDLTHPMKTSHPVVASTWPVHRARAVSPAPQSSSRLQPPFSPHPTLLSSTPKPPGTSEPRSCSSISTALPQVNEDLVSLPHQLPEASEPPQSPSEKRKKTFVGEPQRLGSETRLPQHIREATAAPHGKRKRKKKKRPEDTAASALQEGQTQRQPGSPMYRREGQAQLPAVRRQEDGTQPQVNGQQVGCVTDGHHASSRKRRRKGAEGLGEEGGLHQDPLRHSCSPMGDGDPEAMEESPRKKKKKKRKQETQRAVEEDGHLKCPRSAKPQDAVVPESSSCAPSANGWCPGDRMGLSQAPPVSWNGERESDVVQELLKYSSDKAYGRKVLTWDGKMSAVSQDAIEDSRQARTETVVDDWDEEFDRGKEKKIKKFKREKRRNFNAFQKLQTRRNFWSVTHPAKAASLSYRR
Summary of the method: as §1

USP38 = target: T2, USP38 (UniProt Q8NB14)
T2 sequence (whole entry): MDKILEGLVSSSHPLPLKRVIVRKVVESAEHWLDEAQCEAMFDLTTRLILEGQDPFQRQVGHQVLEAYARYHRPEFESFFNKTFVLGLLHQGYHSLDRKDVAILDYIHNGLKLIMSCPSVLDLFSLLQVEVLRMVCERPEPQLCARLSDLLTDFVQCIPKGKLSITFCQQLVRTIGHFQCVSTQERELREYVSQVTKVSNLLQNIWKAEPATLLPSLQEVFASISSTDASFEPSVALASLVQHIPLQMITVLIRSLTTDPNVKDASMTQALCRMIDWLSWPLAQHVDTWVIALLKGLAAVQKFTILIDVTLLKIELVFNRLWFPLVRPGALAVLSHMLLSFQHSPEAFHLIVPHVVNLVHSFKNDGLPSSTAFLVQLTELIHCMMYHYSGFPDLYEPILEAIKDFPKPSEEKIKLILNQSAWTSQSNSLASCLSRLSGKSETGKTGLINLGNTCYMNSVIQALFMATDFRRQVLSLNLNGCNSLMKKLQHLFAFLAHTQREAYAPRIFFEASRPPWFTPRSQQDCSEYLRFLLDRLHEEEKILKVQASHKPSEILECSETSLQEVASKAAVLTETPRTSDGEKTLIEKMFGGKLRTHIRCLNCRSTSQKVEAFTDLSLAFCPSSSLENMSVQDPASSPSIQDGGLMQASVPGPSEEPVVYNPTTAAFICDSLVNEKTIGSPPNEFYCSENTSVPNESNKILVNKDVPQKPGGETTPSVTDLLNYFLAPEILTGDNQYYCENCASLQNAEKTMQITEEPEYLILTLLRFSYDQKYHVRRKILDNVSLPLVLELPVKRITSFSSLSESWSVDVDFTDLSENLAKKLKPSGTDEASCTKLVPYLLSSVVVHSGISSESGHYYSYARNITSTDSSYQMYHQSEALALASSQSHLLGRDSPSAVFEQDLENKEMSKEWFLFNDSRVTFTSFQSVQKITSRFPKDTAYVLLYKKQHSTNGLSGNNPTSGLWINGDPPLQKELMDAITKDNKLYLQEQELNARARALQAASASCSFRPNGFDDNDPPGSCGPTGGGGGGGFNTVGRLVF
Summary of the method: as §1

USP39 = target: T3, USP39 (UniProt Q53GS9)
T3 sequence (whole entry): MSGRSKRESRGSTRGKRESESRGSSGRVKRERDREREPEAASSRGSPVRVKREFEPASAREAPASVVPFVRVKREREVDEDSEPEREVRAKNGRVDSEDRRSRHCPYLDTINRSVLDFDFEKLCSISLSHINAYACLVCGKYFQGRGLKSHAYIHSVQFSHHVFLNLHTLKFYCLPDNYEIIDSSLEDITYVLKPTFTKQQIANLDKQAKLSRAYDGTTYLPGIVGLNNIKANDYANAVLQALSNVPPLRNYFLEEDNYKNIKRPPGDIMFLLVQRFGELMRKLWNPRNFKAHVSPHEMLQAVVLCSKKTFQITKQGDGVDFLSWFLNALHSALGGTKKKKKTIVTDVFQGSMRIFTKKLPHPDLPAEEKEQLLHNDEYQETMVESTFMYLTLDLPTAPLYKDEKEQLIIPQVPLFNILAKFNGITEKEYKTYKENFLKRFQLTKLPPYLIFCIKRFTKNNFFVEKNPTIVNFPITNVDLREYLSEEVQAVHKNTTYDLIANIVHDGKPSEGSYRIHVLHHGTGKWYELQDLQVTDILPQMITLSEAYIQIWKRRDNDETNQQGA
Summary of the method: as §1

USP4 = target: T4, USP4 (UniProt Q13107)
T4 sequence (whole entry): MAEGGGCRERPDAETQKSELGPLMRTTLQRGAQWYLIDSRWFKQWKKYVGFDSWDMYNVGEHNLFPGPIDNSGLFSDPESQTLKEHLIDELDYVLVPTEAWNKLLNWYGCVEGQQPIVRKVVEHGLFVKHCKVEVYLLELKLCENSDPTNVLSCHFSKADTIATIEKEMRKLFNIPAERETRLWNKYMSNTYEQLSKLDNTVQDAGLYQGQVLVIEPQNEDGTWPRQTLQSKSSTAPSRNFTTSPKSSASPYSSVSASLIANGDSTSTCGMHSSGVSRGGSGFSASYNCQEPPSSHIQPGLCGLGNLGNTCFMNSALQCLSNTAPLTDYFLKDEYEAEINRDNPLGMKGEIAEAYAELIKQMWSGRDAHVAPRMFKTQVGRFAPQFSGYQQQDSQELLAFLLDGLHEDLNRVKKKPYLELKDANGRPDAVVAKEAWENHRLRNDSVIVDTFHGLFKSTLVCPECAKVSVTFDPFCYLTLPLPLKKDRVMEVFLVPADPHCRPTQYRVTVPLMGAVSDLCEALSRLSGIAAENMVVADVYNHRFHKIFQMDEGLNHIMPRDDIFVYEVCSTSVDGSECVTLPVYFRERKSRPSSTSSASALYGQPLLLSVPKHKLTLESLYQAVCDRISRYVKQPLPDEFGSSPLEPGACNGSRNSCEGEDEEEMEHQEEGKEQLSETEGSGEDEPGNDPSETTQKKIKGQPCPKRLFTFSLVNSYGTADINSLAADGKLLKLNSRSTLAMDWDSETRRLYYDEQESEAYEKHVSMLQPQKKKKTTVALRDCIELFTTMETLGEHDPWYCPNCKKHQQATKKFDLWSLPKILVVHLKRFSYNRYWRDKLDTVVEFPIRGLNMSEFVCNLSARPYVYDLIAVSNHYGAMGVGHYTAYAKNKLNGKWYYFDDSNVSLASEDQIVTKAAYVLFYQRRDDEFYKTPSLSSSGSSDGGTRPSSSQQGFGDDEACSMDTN
Summary of the method: as §1

Measured: log2 ratio of Biotin-Ahx-Ub-VS probe labelling

Chain of USP34 (Q70CQ2 whole entry, the tested form may be a part): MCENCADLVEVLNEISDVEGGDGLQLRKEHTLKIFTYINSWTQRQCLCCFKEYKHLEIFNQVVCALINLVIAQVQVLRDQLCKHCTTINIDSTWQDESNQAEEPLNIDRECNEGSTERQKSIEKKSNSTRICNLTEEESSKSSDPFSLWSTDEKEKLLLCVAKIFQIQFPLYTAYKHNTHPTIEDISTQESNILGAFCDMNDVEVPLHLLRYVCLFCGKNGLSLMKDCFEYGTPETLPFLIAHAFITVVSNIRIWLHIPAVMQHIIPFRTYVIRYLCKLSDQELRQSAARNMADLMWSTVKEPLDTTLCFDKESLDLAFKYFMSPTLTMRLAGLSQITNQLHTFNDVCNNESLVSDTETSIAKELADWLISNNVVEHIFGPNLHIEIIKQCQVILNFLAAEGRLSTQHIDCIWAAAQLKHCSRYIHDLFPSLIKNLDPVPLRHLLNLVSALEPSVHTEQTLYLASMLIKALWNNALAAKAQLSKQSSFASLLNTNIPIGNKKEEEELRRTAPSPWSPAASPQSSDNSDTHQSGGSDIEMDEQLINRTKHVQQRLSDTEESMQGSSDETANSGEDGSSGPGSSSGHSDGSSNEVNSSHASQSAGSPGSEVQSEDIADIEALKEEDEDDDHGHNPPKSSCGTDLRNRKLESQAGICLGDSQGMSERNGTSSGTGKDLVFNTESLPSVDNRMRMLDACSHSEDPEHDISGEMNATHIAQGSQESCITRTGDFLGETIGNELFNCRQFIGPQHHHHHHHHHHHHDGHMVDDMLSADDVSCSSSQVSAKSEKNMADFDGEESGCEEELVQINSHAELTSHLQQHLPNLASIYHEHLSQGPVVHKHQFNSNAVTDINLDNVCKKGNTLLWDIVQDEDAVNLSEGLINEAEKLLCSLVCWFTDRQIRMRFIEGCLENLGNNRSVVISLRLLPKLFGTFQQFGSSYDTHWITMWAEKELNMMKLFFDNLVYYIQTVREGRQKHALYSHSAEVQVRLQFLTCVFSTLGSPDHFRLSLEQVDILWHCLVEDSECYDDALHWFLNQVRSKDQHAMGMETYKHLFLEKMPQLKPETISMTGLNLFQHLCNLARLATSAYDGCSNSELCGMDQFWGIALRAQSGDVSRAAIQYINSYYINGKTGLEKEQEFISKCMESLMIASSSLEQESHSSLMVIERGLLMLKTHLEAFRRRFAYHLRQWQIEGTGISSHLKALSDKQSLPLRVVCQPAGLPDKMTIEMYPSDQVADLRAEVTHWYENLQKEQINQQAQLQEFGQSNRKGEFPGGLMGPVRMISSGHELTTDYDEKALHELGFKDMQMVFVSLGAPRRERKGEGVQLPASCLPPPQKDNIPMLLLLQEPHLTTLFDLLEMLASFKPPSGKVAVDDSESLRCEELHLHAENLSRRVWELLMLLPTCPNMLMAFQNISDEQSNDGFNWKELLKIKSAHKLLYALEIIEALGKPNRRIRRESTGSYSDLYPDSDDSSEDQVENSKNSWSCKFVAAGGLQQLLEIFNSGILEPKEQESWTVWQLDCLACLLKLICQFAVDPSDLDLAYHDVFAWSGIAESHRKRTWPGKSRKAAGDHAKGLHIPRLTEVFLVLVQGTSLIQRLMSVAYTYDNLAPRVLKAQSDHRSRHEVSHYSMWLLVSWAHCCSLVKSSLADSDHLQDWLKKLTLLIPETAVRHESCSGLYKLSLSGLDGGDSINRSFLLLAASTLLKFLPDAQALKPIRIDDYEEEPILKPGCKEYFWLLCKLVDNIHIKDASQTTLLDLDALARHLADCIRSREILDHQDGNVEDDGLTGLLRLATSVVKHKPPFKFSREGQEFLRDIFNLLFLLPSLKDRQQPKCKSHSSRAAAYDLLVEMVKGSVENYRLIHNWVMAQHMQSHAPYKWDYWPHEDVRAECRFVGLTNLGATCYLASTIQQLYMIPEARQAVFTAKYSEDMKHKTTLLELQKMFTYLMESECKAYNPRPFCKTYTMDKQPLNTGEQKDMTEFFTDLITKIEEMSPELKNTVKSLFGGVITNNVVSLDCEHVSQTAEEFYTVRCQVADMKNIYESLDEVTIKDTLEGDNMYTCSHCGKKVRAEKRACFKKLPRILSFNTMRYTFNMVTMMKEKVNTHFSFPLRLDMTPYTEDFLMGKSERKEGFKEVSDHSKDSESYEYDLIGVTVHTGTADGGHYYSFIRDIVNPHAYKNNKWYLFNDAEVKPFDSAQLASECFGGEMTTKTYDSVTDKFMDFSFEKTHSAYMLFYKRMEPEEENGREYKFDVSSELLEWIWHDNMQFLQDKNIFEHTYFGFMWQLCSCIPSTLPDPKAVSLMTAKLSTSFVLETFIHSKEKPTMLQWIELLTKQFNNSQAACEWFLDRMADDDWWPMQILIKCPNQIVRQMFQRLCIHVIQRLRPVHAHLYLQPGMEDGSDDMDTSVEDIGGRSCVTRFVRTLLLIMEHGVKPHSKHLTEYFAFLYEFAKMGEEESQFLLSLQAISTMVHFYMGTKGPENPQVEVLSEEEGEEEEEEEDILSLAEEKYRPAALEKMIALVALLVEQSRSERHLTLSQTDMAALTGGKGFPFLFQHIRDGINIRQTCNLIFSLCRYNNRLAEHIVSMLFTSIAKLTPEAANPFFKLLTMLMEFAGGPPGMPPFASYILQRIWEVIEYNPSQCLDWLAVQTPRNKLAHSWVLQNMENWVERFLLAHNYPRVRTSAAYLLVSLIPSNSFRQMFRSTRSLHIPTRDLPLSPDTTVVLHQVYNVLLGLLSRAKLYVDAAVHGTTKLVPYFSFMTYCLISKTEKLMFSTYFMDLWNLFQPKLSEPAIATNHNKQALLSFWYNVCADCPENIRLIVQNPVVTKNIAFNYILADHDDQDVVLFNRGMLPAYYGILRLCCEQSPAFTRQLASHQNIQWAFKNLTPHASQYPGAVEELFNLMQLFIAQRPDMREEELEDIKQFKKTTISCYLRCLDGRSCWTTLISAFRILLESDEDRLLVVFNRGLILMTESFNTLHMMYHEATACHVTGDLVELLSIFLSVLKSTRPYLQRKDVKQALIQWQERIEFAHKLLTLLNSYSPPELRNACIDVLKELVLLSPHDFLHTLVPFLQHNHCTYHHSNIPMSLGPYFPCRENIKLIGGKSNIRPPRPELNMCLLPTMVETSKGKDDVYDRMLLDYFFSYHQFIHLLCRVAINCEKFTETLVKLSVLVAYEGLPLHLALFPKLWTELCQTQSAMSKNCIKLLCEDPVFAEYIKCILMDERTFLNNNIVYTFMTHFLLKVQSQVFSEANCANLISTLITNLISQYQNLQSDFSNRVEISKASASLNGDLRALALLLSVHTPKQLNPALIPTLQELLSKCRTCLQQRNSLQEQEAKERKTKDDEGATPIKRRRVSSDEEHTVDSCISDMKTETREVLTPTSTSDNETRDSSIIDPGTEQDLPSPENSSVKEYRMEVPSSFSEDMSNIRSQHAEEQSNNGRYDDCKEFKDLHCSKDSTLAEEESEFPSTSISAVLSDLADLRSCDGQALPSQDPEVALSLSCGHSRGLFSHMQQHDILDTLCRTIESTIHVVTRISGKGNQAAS

Cl.O=C(CCl)N[C@H]1C[C@@H](n2cccn2)C1
inactive: USP34 -0.109 | USP36 0.0625 | USP38 0.192 | USP39 0.31 | USP4 -0.0753
